IL2 activator = qHTS of IL-2 Activators | IL-2 activation reporter assay, cell-based qHTS; stimulated with anti-CD3/CD4/CD28 beads; in transgenic mouse T cells | activation, % (series mostly up to about 46 µM) | 360,000 tested, 0.065% active | AID 652025, 2013; in the data active = activation above about 50%; inconclusive = mostly about 30% to 49%; note: 0% is about no effect
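First, unstimulated transgenic mouse T cells were exposed to compound for 60 min. Next, anti-CD3/anti-CD4-coated beads with anti-CD28 were added. Finally, after 18 h at 37 degrees C, EGFP and DsRed were imaged.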
BRCA1 expr up = qHTS Assay to Identify Small Molecule Activators of BRCA1 Expression; 380,000 tested, 1.1% active; MCF7-BRCA1-FFLuc reporter, luminescence, 48 h; response scale: scaled: vehicle 0%, 10 µM genistein 100%; AID 624202, 2012; Potency, µM (titrated, usually from 46.1 µM), without a hit: at the top dose activation, actives largely listed as activators; note: potency is the fitted concentration of half-maximal effect; nearly all actives have a fitted effect of over 80% in size
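Quantitative HTS in MCF7 cells stably reporting BRCA1 expression via firefly luciferase. Compound treatment lasts 48 h at 37 °C in phenol-red free MEM. Activation is expressed relative to genistein at 10 microM and DMSO.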
mIDH1 inhibitor = qHTS for Inhibitors of mutant isocitrate dehydrogenase 1 (IDH1): qHTS; AID 602179, 2012; IDH1-R132H enzyme, NADPH consumption, diaphorase/resazurin fluorescence; 390,000 tested, 0.093% active; Potency, µM (top dose mostly 76.6 µM), inactives show top-dose activity change, negative = inhibition, hits mostly inhibitors; note: potency is the fitted concentration of half-maximal effect; % is set by controls: 0 for no effect and ±100 for the full control effect; nearly all actives have a fitted effect of over 65% in size
Target sequence (O75874 whole entry R132H, stated change not applied): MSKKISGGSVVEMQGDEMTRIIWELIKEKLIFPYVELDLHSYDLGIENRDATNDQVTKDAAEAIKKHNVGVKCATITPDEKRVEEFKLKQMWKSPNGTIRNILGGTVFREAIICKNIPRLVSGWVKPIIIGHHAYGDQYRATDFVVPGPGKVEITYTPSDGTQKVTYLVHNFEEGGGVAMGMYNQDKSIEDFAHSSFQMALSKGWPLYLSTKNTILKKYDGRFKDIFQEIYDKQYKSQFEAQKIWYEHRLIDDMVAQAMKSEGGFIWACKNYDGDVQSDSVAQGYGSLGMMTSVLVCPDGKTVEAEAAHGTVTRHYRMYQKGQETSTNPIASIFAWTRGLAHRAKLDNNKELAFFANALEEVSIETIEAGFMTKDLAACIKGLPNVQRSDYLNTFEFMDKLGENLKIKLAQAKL
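IDH1-R132H (0.5 ug/mL dispensed) in pH 7.5 Tris buffer was preincubated 30 min with compound, then given a substrate mix of 0.016 mM NADPH and 2 mM alpha-KG for 80 min at room temperature; remaining NADPH was read by diaphorase/resazurin fluorescence.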
gsp antagonist = qHTS for Antagonists of gsp, the Etiologic Mutation Responsible for Fibrous Dysplasia/McCune-Albright Syndrome: qHTS. Potency, µM (doses to about 76.9 µM), for inactives: at the top dose activity change, negative = inhibition, most hits filed as inhibitors. gsp-mutant cells, cAMP HTRF, 30 min. 340,000 tested, 0.4% active; calls by dose curve; cell line not stated here;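 note: intracellular cAMP measured with PDE inhibitor Ro 20-1724 present during compound exposure; potency is the fitted concentration of half-maximal effect; % is set by controls: 0 for no effect and ±100 for the full control effect; nearly all actives have a fitted effect of over 65% in size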
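Cells, 2000/well, grown 16–24 h in DMEM 10% FBS with 0.5 mg/ml G418, then compounds plus […] (300 uM addition stock), 30 min at 37C. cAMP read by HTRF (cAMP-d2 and anti-cAMP antibody-K in lysis buffer) after 30 min RT.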
gsp ag = qHTS for Agonist of gsp, the Etiologic Mutation Responsible for Fibrous Dysplasia/McCune-Albright Syndrome: qHTS; gsp mutant cells, cAMP HTRF, 30 min; Potency, µM (series often up to 76.9 µM), for the others: at the top dose activation (cAMP increase), usual class: activators; 340,000 tested, 0.13% active; AID 624287, 2012; active = well fitted activation curve with a large enough effect; inconclusive = small, poorly fitted or top-dose-only effect, or another doubt; inactive = no such curve, though single readings can be large or run the other way; cell line not stated here;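 note: phosphodiesterase inhibitor Ro 20-1724 added with compounds to block cAMP breakdown; potency is the fitted concentration of half-maximal effect; nearly all actives have a fitted effect of over 60% in size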
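Cells stably selected in G418 were plated at 2000/well, grown 16-24 hr, then given compounds in DMSO with the PDE inhibitor […] (300 uM solution added) for 30 min at 37C; cAMP was read by HTRF.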
* hit, by the source's call; ? = inconclusive; nt = not tested or not shown; [ ] = another dose, or the depositor's remark. Only some compounds are listed: those with a hit (about 1.5% of all), similar ones and a draw of the others. Unless noted, calls come from the whole dose curve; as a rule, active = well fitted curve in the direction sought with a large enough effect; inconclusive = small, poorly fitted or top-dose-only effect, or another doubt; inactive = no such curve, though single readings can be large; an effect the other way counts as inactive or inconclusive.

SMILES	IL2 activator	BRCA1 expr up	mIDH1 inhibitor	gsp antagonist	gsp ag
O=C(CC(SCCO)c1ccc2c(c1)OCO2)c1cccs1 (configuration not stated)	-1	10µM*	4%	-10%	0%
O=C(O)CNS(=O)(=O)c1ccc2c(c1)C(=O)c1cc(S(=O)(=O)NCC(=O)O)ccc1-2	0	14%	-3%	3%	13µM*
O=C(O)Cn1cnc2c(oc3ccccc32)c1=O	1	0%	-4%	8%	20%[15.4 µM]
Cc1ccc(CNc2ccc3c(c2)ncn3C(C)C)cc1	-1	5µM*	7%	-8%	-14%
CCOC(=O)c1ccccc1NC(=O)CSc1nc2ncccc2[nH]1	nt	nt	-14%	nt	nt
CCCCN(CCCC)C(=O)c1cc2c(=O)n3ccccc3nc2s1	nt	nt	22%	nt	nt
Cc1ccc(OCc2cc(C(=O)N(C)CCc3nc4ccccc4[nH]3)no2)cc1C	1	19%	4%	35µM*	2%
Cc1c2cnn(CC(=O)NC(C)C)c(=O)c2c(C)n1Cc1cccc(Cl)c1	nt	nt	-3%	nt	nt
CC(c1nnc(SCC(=O)c2c(N)n(C3CC3)c(=O)[nH]c2=O)n1-c1ccc(F)cc1)N(C)C (configuration not stated)	1	0%	3%	10%	?
COc1cc2cc(CCOC(=O)c3ccc(F)cc3)oc(=O)c2cc1OC	0	2%	-2%	50µM*	nt
C=CCN1C(=O)[C@@H]2Cc3c([nH]c4ccccc34)C(c3cc(OC)c(OC)c(OC)c3)N2C1=S (some centres not stated)	105*	-23%	-6%	2%	-25%
O=C(CCNS(=O)(=O)c1ccc(F)cc1)N1CCN(c2ncccn2)CC1	0	-1%	4%	nt	?
Cc1ccccc1OCC(=O)Nc1cccc(C(=O)OCc2cc(=O)n3c(C)csc3n2)c1	nt	nt	1%	nt	nt
CCOC(=O)c1c(C)[nH]c(C(C)=NNC(=O)c2cccs2)c1C	1	2.8µM*	0%	3%	-24%
CCOC(=O)c1cc2cc(OC)ccc2[nH]1	0	5.6µM*	2%	5%[15.4 µM]	18%
CS(=O)(=O)N1CCN(Cc2cc3nc(-c4cccc5[nH]ncc45)nc(N4CCOCC4)c3s2)CC1	nt	-70%[92.2 µM]	nt	nt	nt
N/C(=N\OC(=O)C1CCCCC1)c1ccncc1	1	32%	3%	13%	-10%[15.4 µM]
O=C(Nc1cccnc1N1CCOCC1)c1cc2ccccc2oc1=O	1	70%	4%	6%	-4%
Nc1ccc(-c2nnn(Cc3ccccc3F)n2)cc1	1	11µM*	-9%	11%	1%[15.4 µM]
O=C(CN1CCCC1)Nc1ccccc1Cl	1	0%	2%	-1%	-1%
O=C(NCc1cccc(Cl)c1)c1cc(COc2ccc3ncccc3c2)on1	-2	-55%	0%	35µM*	-3%[15.4 µM]
O=[N+]([O-])c1ccc(/C=N/N2CCCCC2)cc1	-1	10µM*	-3%	5%	4%
O=C(O)c1ccccc1NC(=O)c1cc2ccccc2oc1=O	-1	8%	14%	32µM*	?
N#Cc1c(-c2ccc(Cl)cc2)cc(-c2cccs2)nc1SCC(=O)O	1	-38%	-3%	10µM*	?
O=C(COc1ccccc1F)Nc1cc(S(=O)(=O)Nc2cccc(Cl)c2)ccc1O	1	-1%	-4%	35µM*	30%
SMILES	IL2 activator	BRCA1 expr up	mIDH1 inhibitor	gsp antagonist	gsp ag
C[N+](C)(C)c1ccc(/C=C2\C=Cc3ccccc32)cc1	nt	-9%	nt	nt	nt
N#CC(C(=O)NCCc1ccccc1)c1nc2ccccc2nc1N1CCCCC1 (configuration not stated)	1	6%	-7%	-11%	-4%
Cn1cccc1C(=O)C(=O)Nc1cccc(Cl)c1Cl	1	-38%	3%	10%	22%
S=c1nc(-c2ccc(Br)cc2)[nH]c2ccccc12	-1	-23%	0%	-1%	?
CCOc1ccccc1NC(=O)c1cccc2c1C(=O)N(CCOC)C2	-2	-2%	17%	-8%	-45%
O=c1[nH]c(SCc2ccc(Cl)cc2)nc2ccsc12	1	4.5µM*	12%	-2%	-24%
O=C1c2ccccc2S(=O)(=O)N1CC1CC(c2ccccc2)=NO1 (configuration not stated)	-1	11µM*	-4%	0%	4%
CCOc1ccc(-c2cn3ccccc3n2)cc1[N+](=O)[O-]	-4	4µM*	8%	-1%	7%[15.4 µM]
CCCC(=O)N1CCC1(C)C(=O)Nc1ccc(-n2cccc2)cc1 (configuration not stated)	0	14%	nt	nt	nt
Cc1ccc2nc(-c3ccc(N4C(=N)SC5CS(=O)(=O)CC54)cc3)sc2c1 (configuration not stated)	1	8.9µM*	-4%	6%	9%
COCCCNC(=O)c1cc2cc(S(=O)(=O)N3CCCCC3)ccc2n1C	nt	nt	-6%	nt	nt
Cc1sc2ncnc(SCC(=O)N(C)C3CCS(=O)(=O)C3)c2c1C (configuration not stated)	0	-5%	10%	7%	27%[15.4 µM]
Cc1ccccc1-c1nc2c(=O)n(C)c(=O)nc-2n(C)n1	nt	-78%	nt	nt	nt
Cc1nn(-c2ccccc2)c(Cl)c1/C=N/NC(=O)c1ccn[nH]1	0	?	-3%	-1%	19%
CCOC(=O)c1cnc(SCC(C)C)nc1N	-1	7.9µM*	2%	2%	8%
Clc1ccc2c(ccc[n+]2CCc2ccccc2)c1	nt	-53%	nt	nt	nt
CCOCCCNC(=O)c1c(NC(=O)c2nc(SCC)ncc2Cl)sc2c1CCCC2	nt	-6%	nt	nt	nt
CC1(C)OC(=O)C2(Cc3c(F)cccc3N3CCCC32)C(=O)O1 (configuration not stated)	nt	13%	nt	nt	nt
Cc1cc(SCC(=O)c2ccccc2)nc(C)n1	0	10µM*	3%	-1%[15.4 µM]	-18%
O=C(N/N=C/c1ccc(OC(F)F)cc1)c1ccc(CSc2nc3ccccc3[nH]2)cc1	-1	3%	-5%	8.9µM*	30%[15.4 µM]
CNC(=O)c1cc2c(s1)CCCCCC2	0	-3%	3%	4%	19%
c1ccc(CN2CCN(c3nc4ccccc4s3)CC2)cc1	0	?	-6%	-10%	-1%[15.4 µM]
COc1cc(/C=N/N(c2ccccc2)c2ccccc2)ccc1O	-1	-82%	-8%	-1%	-9%[15.4 µM]
Cc1cccnc1NC(=S)Nc1ccc(Cl)c(Cl)c1	-1	35%	0%	-6%	2%
COc1ccccc1-c1c(C)nn2c(N3CCCCCC3)cc(C)nc12	-5	-62%	16%	35µM*	1%
CC1CCCCN1C(=O)CSc1nnc(-c2ccco2)o1 (configuration not stated)	-1	3.2µM*	1%	7%	-4%[15.4 µM]

High-throughput results as filed in PubChem BioAssay.
